This note sets out measurements from PubChem BioAssay (NCATS).

Records with an inconclusive call do not appear. Activity calls are given as the source filed them. Unless noted, the call rests on the fitted dose curve; in most records, active means well fitted curve in the direction sought with a large enough effect; inconclusive means small, poorly fitted or top-dose-only effect, or another doubt; inactive means no such curve, though single readings can be large; an effect the other way counts as inactive or inconclusive.

Experiment [1] has as its target Cytochrome P450 3A4 (Homo sapiens) (UniProt P08684). Nature of the experiment: qHTS Assay for Inhibitors and Substrates of Cytochrome P450 3A4 (AID 884). Further: potency means the concentration at half of the fitted maximal effect; nearly all actives have a fitted effect of over 50% in size. The gist of the method: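 20 nM human CYP3A4 with 25 uM Luciferin-PPXE (at KM) in 200 mM KPO4, preincubated 10 min with compound; NADPH regeneration started a 60 min RT reaction. Luciferin detected by luminescence, normalized to 57 uM ketoconazole as full inhibition.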
(qHTS replaces the single test concentration by a dilution series.)

Experiment [2] has the same target. As to the kind of experiment: qHTS Assay for Activators of Cytochrome P450 3A4 (AID 885). Further: nearly all actives have a fitted effect of over 65% in size. Summed up: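 Steps: enzyme/substrate mix dispensed; compound added, 10 min RT; NADPH regeneration solution added, 60 min RT; luciferin detection buffer stops reaction; 20 min later luminescence measured.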
Experiment [3] concerns Zika virus NS2B-NS3 protease. Nature of the experiment: Primary screen GU AMC qHTS for Zika virus inhibitors (AID 1347154).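 Further: 0% = no-inhibitor control and -100% = no-enzyme control; nearly all actives have a fitted effect of over 70% in size.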 Summed up: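 Fluorogenic AMC-substrate cleavage by noncovalent NS2B-NS3 protease complex (25 nM, pH 8.0 Tris buffer with Tween 20) followed for 15 minutes at room temperature (~20% conversion). Percent inhibition from ex340/em450 signal change, fitted by 4-parameter Hill equation.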

The nature of experiment [4]: Primary qHTS for small molecule stabilizers of the endoplasmic reticulum resident proteome: Secreted ER Calcium Modulated Protein (SERCaMP) assay (AID 1508630). Further: on the % scale 0 is the no-effect control and ±100 the full control effect. The gist of the method:
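GLuc-SERCaMP-expressing SH-SY5Y cells, pretreated 16 h with compound, are challenged with thapsigargin to empty ER calcium stores; after 4 h, coelenterazine is added directly to the medium and luminescence is imaged.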

Experiment [5] addresses Glucocorticoid receptor (Homo sapiens) (UniProt P04150). As to the kind of experiment: GR-GFP Redistribution (AID 450;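 active means compounds whose dose series gives a full or clear partial fitted curve of increased nuclear translocation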; further: potency means the concentration at half of the fitted maximal effect). Particulars: U2OS GR-GFP nuclear translocation, laser cytometry, 2 h.
The target is the same in experiment [6]. As to the kind of experiment: GR-EFC Redistribution (AID 451; calls by dose curve; further: potency means the concentration at half of the fitted maximal effect). The settings on record: CHO-K1 GR-EFC translocation, beta-gal luminescence, 2 h. Summed up:
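Translocation of GR-ED fusion to nuclear EA restores b-gal, read by luminescence after 1 h room-temperature detection. Engineered CHO-K1 biosensor cells, 1,000/well, exposed 2 h at 37 C to titrations up to 46 uM final.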

The target of experiment [7] is DNA dC->dU-editing enzyme APOBEC-3G (Homo sapiens) (UniProt Q9HC16). Nature of the experiment: qHTS for inhibitors of Vif-A3G interactions: Validation (AID 588379). Further: 0% is about no effect. Summed up:
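HeLa cells stably expressing Vif and A3G-eYFP, 700 cells/well, incubated overnight at 37 deg C, then exposed to compound overnight at 37 deg C. Inhibition of Vif-mediated degradation read as increased yellow fluorescence (Ex 488/Em 500-530) by laser-scanning cytometry.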

Experiment [8] has as its target Glutathione peroxidase 1 (Homo sapiens) (UniProt P07203). As to the kind of experiment: Primary qHTS Assay for Inhibitors of Recombinant Selenoprotein Glutathione Peroxidase 1 (GPX1) (AID 1845191). Further: nearly all actives have a fitted effect of over 65% in size. Summed up:
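10 nM GPX1 + cpd, 30 min RT; start w/ 1 mM GSH, 0.5 mM cumene hydroperoxide, 0.5 mM NADPH, 100 nM GR, 0.01% BSA; buffer 50 mM Tris-HCl pH 7.5, 2 mM EDTA, 150 mM NaCl; Fl 340/450, 0 & 15 min.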

Experiment [9] in a line: NCATS anti-infectives library activity on HEK293 viability as a counter-qHTS vs the C. elegans viability qHTS (AID 1745854).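 Further: HEK293 cells exposed to compounds for 24 hr before the viability read; on the % scale 0 is the no-effect control and ±100 the full control effect.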 Summed up: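 Cytotoxicity in human HEK293 cells is measured by ATP-dependent CellTiter-Glo luminescence following a 24 hr incubation with titrated library compounds at 37C. Top final concentration is 41.7 uM.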
Experiment [10] has as its target Cytochrome P450 1A2 (Homo sapiens) (UniProt P05177). Nature of the experiment: p450-cyp1a2 (AID 410; calls by dose curve; further: potency means the concentration at half of the fitted maximal effect). Summed up: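 Inhibition was calculated relative to 57 uM furafylline (full inhibition). The reaction used human CYP1A2 at 20nM with Luciferin-ME at its Km, 100uM, driven by an NADPH-regenerating system for 60 min at room temperature.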
Experiment [11] has as its target Cytochrome P450 2C9 (Homo sapiens) (UniProt P11712). As to the kind of experiment: qHTS Assay for Inhibitors and Substrates of Cytochrome P450 2C9 (AID 883). Further: potency means the concentration at half of the fitted maximal effect; nearly all actives have a fitted effect of over 60% in size. The gist of the method: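 Luminescent read-out of deoxyluciferin hydroxylation, normalized to 57uM sulphaphenazole (AC100). Reaction: 10nM enzyme, 100uM Luciferin-H (equal to KM), 25mM KPO4, 10 min compound preincubation, then 60 min with NADPH regeneration, both at 37C.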

For experiment [12], the target named is Cytochrome P450 2D6 (Homo sapiens) (UniProt P10635). Nature of the experiment: qHTS Assay for Inhibitors and Substrates of Cytochrome P450 2D6 (AID 891). Further: potency means the concentration at half of the fitted maximal effect; nearly all actives have a fitted effect of over 60% in size. The gist of the method: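 Human CYP2D6 (5 nM) with 30 uM Luciferin-ME EGE (at Km) in 100 mM KPO4, compound preincubated 10 min, then NADPH regeneration system for 60 min at room temperature. Luciferin read by luminescence; normalized to 1.43 uM quinidine.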

For experiment [13], the target named is Cytochrome P450 2C19 (Homo sapiens) (UniProt P33261). Nature of the experiment: qHTS Assay for Inhibitors and Substrates of Cytochrome P450 2C19 (AID 899). Further: nearly all actives have a fitted effect of over 60% in size. Further: potency means the concentration at half of the fitted maximal effect. Summed up:
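Luminescence readout of luciferin formed from 10uM Luciferin-H EGE (KM level) by 5 nM CYP2C19 in 50mM KPO4. 60 min NADPH-driven reaction at 37C after 10 min compound preincubation; data scaled to 57uM ketoconazole inhibition.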

Experiment [14] deals with Rap guanine nucleotide exchange factor 3 (Homo sapiens) (UniProt O95398). Nature of the experiment: Confirmatory qHTS for agonist of cAMP-regulated guanine nucleotide exchange factor 3 (EPAC1) (AID 1645881).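 Further: EPAC1 catalysed release of BODIPY-GDP from Rap1B seen as fluorescence loss; 100% = effect of cAMP agonist control; nearly all actives have a fitted effect of over 75% in size.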
The target in experiment [15] is Rap guanine nucleotide exchange factor 4 (Homo sapiens) (UniProt Q8WZA2). Nature of the experiment: Confirmatory qHTS for agonist of cAMP-regulated guanine nucleotide exchange factor 4 (EPAC2) (AID 1645884).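 Further: nucleotide exchange releases bodipy-GDP from Rap1 and this lowers its fluorescence; on the % scale 0 is the no-effect control and ±100 the full control effect; nearly all actives have a fitted effect of over 65% in size.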
For experiment [16] the target is unchanged. As to the kind of experiment: Confirmatory qHTS for antagonist of cAMP-regulated guanine nucleotide exchange factor 4 (EPAC2) (AID 1645885). Further: potency means the concentration at half of the fitted maximal effect; nearly all actives have a fitted effect of over 25% in size.
Experiment [17] has as its target Mitogen-activated protein kinase 10 (Mus musculus) (UniProt Q61831). As to the kind of experiment: JNK3 AlphaScreen Assay (AID 530; active means well fitted curve in either direction with a large enough effect, not every such curve was filed as active;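 further: kinase came from lysate of stimulated human HepG2 cells; signal reports phosphorylation of biotinylated GST-cJun 1-79 at Ser73 with 10 µM ATP; on the % scale 0 is the no-effect control and ±100 the full control effect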). The gist of the method:
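Room-temperature AlphaScreen kinase assay; pre-activated HepG2 lysate as JNK3 source, biotin-GST-cJun(1-79) substrate, 10 uM ATP, compound 15 min preincubation.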
For orientation: Alpha assays give light when donor and acceptor beads are brought close together.

The target of experiment [18] is 3',5'-cyclic-AMP phosphodiesterase 4B (Homo sapiens) (UniProt Q07343). Nature of the experiment: qHTS Assay for Inhibitors of PDE-IV (AID 607; active means well fitted activation curve with a large enough effect in the main read-out, with a control signal flat, not every such curve was filed as active; further: % of control where 0% means no effect). The gist of the method: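 The readout is membrane depolarisation from a cAMP-sensing CNG channel, detected with a potential dye at ex 535/em 590. Cells were HEK293-derived (endogenous PDE-IV) at 1000 cells/well, titrated up to 22.9 uM final.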

Experiment [19] is described as follows: qHTS Assay for Lipid Storage Modulators (AID 1519; calls by dose curve; on activity change, negative = inhibition: on the % scale 0 is the no-effect control and ±100 the full control effect). Particulars: Drosophila S3 cells, BODIPY lipid droplet/cell ratio, laser cytometry, cells loaded with oleic acid. The gist of the method:
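Cells seeded at 5,000 per well were treated with compounds over a concentration series and loaded with oleic acid (400 uM, as added). Lipid droplet fluorescence (488 nm excitation, 500-530 nm channel) was read by laser-scanning cytometry and normalized to 20 uM Triacsin C.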

For experiment [20], the target named is Ubiquitin carboxyl-terminal hydrolase 1 (Homo sapiens) (UniProt O94782). As to the kind of experiment: Inhibitors of USP1/UAF1: Pilot qHTS (AID 504865).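 Further: rhodamine fluorescence freed from ubiquitin-rhodamine substrate followed over time; top concentration of the series differs between compounds; on the % scale 0 is the no-effect control and ±100 the full control effect; nearly all actives have a fitted effect of over 35% in size.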 Summed up: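 Deubiquitinase activity followed as kinetic rhodamine fluorescence release from 150 nM Ub-Rho. 1 nM USP1/UAF1 with compound, after 15 min room-temperature preincubation, in HEPES pH 7.8 buffer containing TCEP, EDTA, BSA and Tween-20.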
Sequence of Ubiquitin carboxyl-terminal hydrolase 1 (Homo sapiens) (O94782 whole entry, looked up): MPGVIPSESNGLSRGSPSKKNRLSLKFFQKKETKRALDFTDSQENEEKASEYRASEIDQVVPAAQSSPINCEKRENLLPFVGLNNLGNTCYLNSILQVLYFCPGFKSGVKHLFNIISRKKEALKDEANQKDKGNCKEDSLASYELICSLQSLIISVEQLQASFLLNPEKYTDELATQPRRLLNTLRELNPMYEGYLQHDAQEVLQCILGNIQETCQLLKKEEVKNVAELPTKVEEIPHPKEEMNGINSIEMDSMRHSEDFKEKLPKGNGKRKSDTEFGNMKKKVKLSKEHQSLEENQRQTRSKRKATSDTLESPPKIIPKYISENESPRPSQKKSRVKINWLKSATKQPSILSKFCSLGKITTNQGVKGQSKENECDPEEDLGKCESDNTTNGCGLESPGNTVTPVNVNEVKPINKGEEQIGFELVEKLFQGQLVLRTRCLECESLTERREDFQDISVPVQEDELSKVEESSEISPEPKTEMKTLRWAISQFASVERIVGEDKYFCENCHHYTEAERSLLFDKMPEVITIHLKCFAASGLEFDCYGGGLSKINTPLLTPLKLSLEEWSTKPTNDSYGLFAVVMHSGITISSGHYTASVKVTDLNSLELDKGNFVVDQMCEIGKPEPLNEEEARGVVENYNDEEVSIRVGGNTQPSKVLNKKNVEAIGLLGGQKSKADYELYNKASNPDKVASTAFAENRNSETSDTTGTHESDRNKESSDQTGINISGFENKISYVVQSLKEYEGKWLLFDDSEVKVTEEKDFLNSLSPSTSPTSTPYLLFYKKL

Sequence of Cytochrome P450 3A4 (Homo sapiens) (P08684 whole entry, looked up): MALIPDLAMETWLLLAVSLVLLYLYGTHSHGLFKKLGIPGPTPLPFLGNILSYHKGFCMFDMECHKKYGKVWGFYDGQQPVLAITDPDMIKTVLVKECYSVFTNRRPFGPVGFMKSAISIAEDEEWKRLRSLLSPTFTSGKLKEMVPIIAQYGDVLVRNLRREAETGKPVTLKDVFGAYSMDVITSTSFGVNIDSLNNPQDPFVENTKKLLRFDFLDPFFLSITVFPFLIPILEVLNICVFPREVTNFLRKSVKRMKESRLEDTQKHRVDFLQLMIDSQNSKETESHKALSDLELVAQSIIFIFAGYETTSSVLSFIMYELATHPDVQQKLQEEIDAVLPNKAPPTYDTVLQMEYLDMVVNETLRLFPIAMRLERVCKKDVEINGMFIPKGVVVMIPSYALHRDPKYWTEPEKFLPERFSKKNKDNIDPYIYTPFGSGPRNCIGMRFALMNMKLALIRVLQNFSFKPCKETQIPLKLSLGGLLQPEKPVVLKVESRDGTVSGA
Sequence of DNA dC->dU-editing enzyme APOBEC-3G (Homo sapiens) (Q9HC16 whole entry, looked up): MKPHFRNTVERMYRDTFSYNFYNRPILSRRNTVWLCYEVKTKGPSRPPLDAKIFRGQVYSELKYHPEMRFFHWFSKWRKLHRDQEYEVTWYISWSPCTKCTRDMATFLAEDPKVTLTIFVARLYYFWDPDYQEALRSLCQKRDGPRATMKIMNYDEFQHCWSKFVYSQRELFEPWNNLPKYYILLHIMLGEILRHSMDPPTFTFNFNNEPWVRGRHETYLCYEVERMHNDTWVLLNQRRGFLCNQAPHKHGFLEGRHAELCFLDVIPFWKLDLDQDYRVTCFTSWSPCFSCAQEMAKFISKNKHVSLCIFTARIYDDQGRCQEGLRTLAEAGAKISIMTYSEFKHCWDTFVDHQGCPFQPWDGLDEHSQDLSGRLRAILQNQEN
Sequence of Glucocorticoid receptor (Homo sapiens) (P04150 whole entry, looked up): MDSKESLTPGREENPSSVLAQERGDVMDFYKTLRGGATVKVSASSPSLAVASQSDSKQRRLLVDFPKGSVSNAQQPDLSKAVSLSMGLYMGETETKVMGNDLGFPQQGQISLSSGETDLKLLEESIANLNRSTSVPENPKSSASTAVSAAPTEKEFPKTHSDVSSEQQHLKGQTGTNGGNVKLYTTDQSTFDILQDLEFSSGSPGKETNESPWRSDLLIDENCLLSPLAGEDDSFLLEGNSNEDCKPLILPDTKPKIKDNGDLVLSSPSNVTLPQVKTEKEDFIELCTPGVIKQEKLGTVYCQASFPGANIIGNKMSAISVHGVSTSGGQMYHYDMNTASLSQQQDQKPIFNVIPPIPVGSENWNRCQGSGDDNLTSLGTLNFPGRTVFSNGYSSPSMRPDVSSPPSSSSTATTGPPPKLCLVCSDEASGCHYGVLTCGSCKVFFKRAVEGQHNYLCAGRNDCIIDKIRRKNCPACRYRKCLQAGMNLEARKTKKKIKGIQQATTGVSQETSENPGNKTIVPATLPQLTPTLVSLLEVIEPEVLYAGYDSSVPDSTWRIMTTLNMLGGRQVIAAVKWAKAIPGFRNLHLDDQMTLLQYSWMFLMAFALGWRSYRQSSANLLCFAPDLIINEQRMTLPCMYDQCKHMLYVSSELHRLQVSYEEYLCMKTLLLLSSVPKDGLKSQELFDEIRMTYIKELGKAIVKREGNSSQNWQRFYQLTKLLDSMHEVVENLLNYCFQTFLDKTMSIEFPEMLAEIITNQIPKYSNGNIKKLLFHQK
Sequence of Cytochrome P450 2C19 (Homo sapiens) (P33261 whole entry, looked up): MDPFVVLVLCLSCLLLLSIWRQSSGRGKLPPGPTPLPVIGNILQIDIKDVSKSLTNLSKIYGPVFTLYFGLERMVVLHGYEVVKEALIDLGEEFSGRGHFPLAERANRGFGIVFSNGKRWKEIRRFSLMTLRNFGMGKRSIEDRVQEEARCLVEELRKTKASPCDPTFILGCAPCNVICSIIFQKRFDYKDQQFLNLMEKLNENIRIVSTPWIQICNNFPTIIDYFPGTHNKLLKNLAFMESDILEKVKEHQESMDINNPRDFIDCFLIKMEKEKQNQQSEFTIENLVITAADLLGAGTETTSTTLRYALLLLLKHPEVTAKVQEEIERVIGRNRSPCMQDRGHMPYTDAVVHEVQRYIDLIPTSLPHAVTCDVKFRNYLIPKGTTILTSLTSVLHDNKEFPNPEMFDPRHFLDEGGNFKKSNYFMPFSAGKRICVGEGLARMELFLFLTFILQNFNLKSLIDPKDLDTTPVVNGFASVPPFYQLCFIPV
Sequence of Rap guanine nucleotide exchange factor 4 (Homo sapiens) (Q8WZA2 whole entry, looked up): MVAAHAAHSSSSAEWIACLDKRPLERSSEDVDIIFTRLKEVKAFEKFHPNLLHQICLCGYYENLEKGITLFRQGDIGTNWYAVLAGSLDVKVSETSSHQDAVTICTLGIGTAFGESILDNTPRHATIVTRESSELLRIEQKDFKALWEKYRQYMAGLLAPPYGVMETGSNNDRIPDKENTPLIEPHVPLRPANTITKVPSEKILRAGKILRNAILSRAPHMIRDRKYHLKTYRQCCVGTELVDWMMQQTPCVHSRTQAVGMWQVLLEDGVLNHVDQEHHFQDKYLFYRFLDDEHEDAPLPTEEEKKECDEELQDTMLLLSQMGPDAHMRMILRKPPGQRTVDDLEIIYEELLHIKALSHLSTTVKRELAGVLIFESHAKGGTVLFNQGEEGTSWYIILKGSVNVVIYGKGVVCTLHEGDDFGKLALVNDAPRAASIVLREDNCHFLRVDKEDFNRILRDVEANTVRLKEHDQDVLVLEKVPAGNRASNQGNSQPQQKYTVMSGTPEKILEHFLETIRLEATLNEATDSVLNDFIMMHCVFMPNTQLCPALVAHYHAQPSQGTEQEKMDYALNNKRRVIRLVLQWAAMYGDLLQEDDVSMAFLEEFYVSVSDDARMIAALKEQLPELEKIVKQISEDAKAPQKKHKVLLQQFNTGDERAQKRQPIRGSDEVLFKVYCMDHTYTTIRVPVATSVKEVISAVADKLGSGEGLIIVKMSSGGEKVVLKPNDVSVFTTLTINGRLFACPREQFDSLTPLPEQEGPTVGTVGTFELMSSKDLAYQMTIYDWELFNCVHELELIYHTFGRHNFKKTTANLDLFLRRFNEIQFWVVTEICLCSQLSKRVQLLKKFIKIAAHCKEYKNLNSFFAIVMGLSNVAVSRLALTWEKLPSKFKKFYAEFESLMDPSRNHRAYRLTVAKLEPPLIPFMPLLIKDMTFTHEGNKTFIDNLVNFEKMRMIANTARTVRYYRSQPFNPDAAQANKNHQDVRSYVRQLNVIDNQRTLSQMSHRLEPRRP
Sequence of Cytochrome P450 2C9 (Homo sapiens) (P11712 whole entry, looked up): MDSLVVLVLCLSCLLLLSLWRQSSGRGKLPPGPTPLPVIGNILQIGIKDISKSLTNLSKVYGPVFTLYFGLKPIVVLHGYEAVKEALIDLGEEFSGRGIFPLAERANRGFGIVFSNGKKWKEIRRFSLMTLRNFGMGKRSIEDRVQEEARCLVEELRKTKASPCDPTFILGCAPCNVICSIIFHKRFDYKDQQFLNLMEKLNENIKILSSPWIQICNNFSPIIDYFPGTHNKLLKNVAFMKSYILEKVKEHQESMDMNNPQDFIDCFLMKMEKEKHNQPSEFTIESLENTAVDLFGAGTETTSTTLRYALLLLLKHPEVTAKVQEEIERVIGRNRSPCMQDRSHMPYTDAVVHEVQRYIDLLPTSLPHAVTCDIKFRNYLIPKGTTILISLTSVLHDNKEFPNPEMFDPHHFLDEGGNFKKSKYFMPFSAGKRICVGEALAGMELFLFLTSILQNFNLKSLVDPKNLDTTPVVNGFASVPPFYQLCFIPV
Sequence of Cytochrome P450 2D6 (Homo sapiens) (P10635 whole entry, looked up): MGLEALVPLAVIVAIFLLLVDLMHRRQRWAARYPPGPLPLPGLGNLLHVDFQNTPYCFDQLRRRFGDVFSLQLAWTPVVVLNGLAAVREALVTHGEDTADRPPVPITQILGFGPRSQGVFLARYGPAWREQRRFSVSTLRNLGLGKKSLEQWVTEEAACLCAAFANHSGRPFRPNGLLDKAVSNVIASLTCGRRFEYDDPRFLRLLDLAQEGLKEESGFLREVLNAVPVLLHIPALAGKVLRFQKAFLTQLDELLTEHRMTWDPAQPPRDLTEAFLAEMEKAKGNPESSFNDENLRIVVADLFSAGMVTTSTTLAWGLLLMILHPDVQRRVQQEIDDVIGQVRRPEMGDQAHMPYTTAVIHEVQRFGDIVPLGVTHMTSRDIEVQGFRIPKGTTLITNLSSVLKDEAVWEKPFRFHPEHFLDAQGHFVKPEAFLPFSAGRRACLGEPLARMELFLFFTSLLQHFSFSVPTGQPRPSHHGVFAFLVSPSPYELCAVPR

On to `O=C1C=CC(=O)C2=C1C1c3ccccc3C2c2ccccc21`, for which, in experiment [1], the Potency is 39.8 µM (active). Also, the Potency result in experiment [2], in [3] and in [4] was “inactive” each time.

Turning to `CC(C)C[C@@H](NC(=O)OCC1c2ccccc2-c2ccccc21)C(=O)O`, the Potency in experiment [5] and in experiment [6] was > 46 µM (inactive) in each case. The Potency result in experiment [7], in experiment [3] and in experiment [4] was “inactive” each time.

`c1ccc(-c2n[nH]c3c2oc2ccccc23)cc1`: the Potency entry in experiment [3] and in [8] was “inactive” each time.

`O=C(/C=C/c1ccccc1)NC(NC(=S)Nc1cccc2cccnc12)C(Cl)(Cl)Cl` (stereo not given): the Potency entry in [3] was “inactive”. Moreover, the compound was called inactive in [9].

In the case of `COC(=O)C1=C(C)NC(C)=C([N+](=O)[O-])[C@@H]1c1ccccc1C(F)(F)F`, the Potency was 39.8 µM (active) in experiment [10]; > 46 µM (inactive) in experiment [6]; 0.158 µM (active) in experiment [11]; 6.31 µM (active) in experiment [12]; 0.126 µM (active) in [13]; 35 µM (active) in experiment [16]. The Potency entry in experiment [2], in experiment [7] and in experiment [3] was “inactive” each time. Besides, the result in experiment [14] and in experiment [15] was inactive.

`CCNCCCNCCCNCCCNCC`: the Potency in experiment [5] and in experiment [6] was > 46 µM (inactive) in each case. Besides, the Potency result in [17], in experiment [18], in experiment [13], in experiment [20], in experiment [7] and in [3] was “inactive” in each case. The activity change, negative = inhibition in experiment [19] (at 57.5 µM (top of the series)) is -4.07% (inactive). Further, the max response was -26.1% in experiment [19] (measured here: cell count channel max response) and -12.2% in experiment [19] (measured here: lipid channel max response).
